Calls of active or inactive are those of the source. Rule as the data show it: active = inhibition above about 28%; inactive = the rest.

The nature of this assay: StAR promoter reporter inhibitors, counter-screen for LRH-1 inverse agonist project, cell-based, luminescence, high throughput (AID 651611). Conditions: StAR promoter luciferase reporter counterscreen, at 3.6 µM, hits give high values. In general terms: Counterscreens check selectivity or assay interference.
Consider `COc1ccc(Cc2c(-c3cccc(Cl)c3)nc3cc(C)c(Br)c(C)n23)c(C)c1`, for which the inhibition is 3.35% (inactive). For the molecule `N#Cc1cc(Br)ccc1N=C1CCCN1c1ccccc1`, the inhibition is 2.82% (inactive). Regarding `CCCOc1ccc(Cn2cnc3ccccc32)cc1`, the inhibition was 5.08% (inactive).

In the case of `COc1ccc(-n2c(/C=C(\C)O)nc(=O)c3c(C)cc(C)nc32)cc1`, the inhibition is 12.9% (inactive).

With `CC1CCCN(c2cc(N(C)CCO)c([N+](=O)[O-])c3nonc23)C1` (centres undefined), the inhibition was 14.3% (inactive). As for `Cc1nc2ccccc2n1/N=C/c1ccc([N+](=O)[O-])o1`, the inhibition is 16.3% (inactive). The same measure for `COC(=O)c1ccc(NC(=O)CSc2nnc(C)n2CC2CCCO2)cc1` (centres undefined): 3.1% (inactive); for `CC(=O)Nc1ccc(C2=CC(=O)CC(C)(C)C2)cc1`: 15.2% (inactive); for `O=C(NCCN1C(=O)S/C(=C\c2ccc(OC(F)F)cc2)C1=O)c1cnccn1`: 44% (active).

For `CCCn1c(=NC(=O)CCS(=O)(=O)c2ccccc2)sc2cc(S(N)(=O)=O)ccc21`, the inhibition was 1.11% (inactive). The same measure for `COc1cc2c(cc1OC)CN(C(=O)Cn1ccccc1=O)CC2`: 16.3% (inactive); for `Cn1c(SCC(=O)Nc2ccc(N3CCOCC3)cc2)nnc1-c1ccccc1`: 0.41% (inactive); for `Cn1cccc1C(=O)OCC(=O)NCCCc1ccccc1`: 3.25% (inactive). The same measure for `N#CC1=C(N)C(C#N)(C#N)[C@H](c2c(F)cccc2F)[C@H]2CC3(CC=C12)OCCO3`: 16.1% (inactive). The same measure for `COc1cc2c(cc1OC)CN(C(=O)c1ccc([N+](=O)[O-])o1)CC2`: 12.4% (inactive); for `COc1ccc(-c2cc(NC=O)c3ncc(-c4ccc(OC)c(OC)c4)n3c2)c(OC)c1`: 65.5% (active); for `O=C(COC(=O)C1CC(=O)N(Cc2ccccc2)C1)Nc1ccc2c(c1)OCO2` (centres undefined): 6.45% (inactive).

For the molecule `O=C(Nc1nc2c(Cl)cccc2s1)c1ccc([N+](=O)[O-])o1`, the inhibition is 10.3% (inactive).

As for `O=C(CSC1=NCCS1)N1CCN(c2ccc(Cl)cc2)CC1`, the inhibition was 8.14% (inactive). For `COC(=O)c1ccc(NC(=O)COc2cccc(-n3cnnn3)c2)cc1` the value was -5.38% (inactive); for `Cn1c(SCC(=O)Nc2ccc(N3CCOCC3)cc2)nnc1-c1ccco1`, 0.8% (inactive).

For `CCS(=O)(=O)N1Cc2cc(C(=O)NCC3CC3)nc(-c3cccc(-c4cccnc4)c3)c2[C@@H]1CCO`, the inhibition was 8.53% (inactive). On to `CCn1c2ccccc2c2cc(/C=N/n3cn[nH]c3=S)ccc21`, for which the inhibition was 4.27% (inactive). For `CCOc1ccc(C(C)=O)cc1COC(=O)c1cc([N+](=O)[O-])ccc1N1CCOCC1` the value was 15.1% (inactive).

What is called inhibition is the relative decrease from the control value, in per cent.

The record behind these values is PubChem BioAssay.
